In PMC7862700, “An all-to-all approach to the identification of sequence-specific readers for epigenetic DNA modifications on cytosine”:

What was measured:
Assay in all cases: DAPPL (digital affinity profiling via proximity ligation, sequencing); 10 mM Tris-HCl pH 7.5, 50 mM NaCl, 1 mM DTT, 4% glycerol, room temperature, 30 min; GST-TFs on glutathione beads, 16-mer random dsDNA library, 0.1% formaldehyde crosslink after washing; high values mean tight binding
Conditions in all cases: protein: recombinant; tags: N-terminal GST; dsDNA, one strand shown
ERF = molecular target: T1, ERF (Homo sapiens, UniProt P50548 1-548)
T1 sequence: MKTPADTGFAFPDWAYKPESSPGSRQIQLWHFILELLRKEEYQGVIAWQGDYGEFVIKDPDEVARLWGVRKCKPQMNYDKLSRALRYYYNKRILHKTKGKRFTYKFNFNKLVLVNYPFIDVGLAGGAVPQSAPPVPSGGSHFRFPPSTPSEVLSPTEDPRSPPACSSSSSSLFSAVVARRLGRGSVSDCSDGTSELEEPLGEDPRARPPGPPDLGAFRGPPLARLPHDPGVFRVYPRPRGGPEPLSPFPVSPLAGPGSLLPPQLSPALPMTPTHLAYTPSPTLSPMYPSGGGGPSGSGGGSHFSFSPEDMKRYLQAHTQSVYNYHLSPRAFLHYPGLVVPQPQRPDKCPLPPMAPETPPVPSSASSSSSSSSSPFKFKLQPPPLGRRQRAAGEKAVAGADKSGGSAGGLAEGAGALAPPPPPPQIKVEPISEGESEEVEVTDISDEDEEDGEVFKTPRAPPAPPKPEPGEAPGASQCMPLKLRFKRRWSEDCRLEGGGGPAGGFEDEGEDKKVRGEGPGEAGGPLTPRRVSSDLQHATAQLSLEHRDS
Summary of the method: (§1)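 Binding signal is each hexamer's read frequency for a factor divided by its frequency in the tag-only sample. The factors were GST-fused human transcription factors from yeast, captured on glutathione beads, DNA-barcoded and pooled with that sample. Pools were incubated with 200 nmole of a random double-stranded 16-mer DNA library in Tris/NaCl/DTT/glycerol buffer at room temperature for 30 min, then washed, crosslinked with 0.1% formaldehyde, proximity-ligated with BsaI/T4 ligase (1 h, 37 °C), PCR-amplified and sequenced on an Illumina NextSeq500.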

ETV3L = molecular target: T2, ETV3L (Homo sapiens, UniProt Q6ZN32 1-361)
T2 sequence: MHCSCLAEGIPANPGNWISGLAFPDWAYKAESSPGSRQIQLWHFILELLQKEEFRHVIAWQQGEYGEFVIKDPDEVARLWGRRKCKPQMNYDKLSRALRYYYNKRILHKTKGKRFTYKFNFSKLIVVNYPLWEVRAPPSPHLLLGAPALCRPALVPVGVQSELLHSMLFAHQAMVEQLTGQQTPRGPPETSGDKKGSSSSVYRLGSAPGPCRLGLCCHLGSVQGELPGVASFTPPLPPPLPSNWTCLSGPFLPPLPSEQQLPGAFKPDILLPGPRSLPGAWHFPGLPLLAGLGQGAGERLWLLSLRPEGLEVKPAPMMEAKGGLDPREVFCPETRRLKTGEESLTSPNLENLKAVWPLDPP
Summary of the method: as §1

ETS2 = molecular target: T3, ETS2 (Homo sapiens, UniProt P15036 1-469)
T3 sequence: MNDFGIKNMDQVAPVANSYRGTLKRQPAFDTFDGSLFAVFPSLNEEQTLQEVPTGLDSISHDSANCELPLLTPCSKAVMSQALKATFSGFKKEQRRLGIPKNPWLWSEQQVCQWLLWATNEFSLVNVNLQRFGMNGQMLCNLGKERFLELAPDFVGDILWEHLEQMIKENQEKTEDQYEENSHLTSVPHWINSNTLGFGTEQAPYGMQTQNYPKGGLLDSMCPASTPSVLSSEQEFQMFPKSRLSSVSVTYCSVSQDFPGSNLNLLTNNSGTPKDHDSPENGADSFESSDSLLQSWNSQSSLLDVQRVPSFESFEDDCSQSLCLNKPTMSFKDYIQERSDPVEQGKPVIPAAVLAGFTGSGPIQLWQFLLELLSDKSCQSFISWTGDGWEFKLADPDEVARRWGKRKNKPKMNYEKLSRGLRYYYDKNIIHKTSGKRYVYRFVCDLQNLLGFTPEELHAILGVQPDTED
Summary of the method: as §1

SPDEF = molecular target: T4, SPDEF (Homo sapiens, UniProt O95238 1-335)
T4 sequence: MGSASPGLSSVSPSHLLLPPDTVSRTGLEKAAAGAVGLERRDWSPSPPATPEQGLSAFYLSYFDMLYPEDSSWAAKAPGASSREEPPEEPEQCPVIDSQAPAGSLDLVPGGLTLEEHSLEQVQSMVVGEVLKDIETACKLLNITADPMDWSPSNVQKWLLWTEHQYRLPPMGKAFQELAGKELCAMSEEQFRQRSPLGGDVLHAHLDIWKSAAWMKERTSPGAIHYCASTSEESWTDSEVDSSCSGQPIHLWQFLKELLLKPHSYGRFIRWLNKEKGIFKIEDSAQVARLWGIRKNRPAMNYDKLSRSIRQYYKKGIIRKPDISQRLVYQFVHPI
Summary of the method: as §1

ETV7 = molecular target: T5, ETV7 (Homo sapiens, UniProt Q9Y603 1-341)
T5 sequence: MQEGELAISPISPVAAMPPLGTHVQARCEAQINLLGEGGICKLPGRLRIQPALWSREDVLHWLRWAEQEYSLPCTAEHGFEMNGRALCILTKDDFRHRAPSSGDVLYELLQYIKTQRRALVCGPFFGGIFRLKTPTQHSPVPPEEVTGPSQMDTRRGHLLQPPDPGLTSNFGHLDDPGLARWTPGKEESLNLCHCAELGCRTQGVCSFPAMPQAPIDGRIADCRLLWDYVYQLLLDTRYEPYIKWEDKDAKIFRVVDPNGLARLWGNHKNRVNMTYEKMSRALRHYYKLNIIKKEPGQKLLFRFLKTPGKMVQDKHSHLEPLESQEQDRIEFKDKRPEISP
Summary of the method: as §1

ELF5 = molecular target: T6, ELF5 (Homo sapiens, UniProt Q9UKW6-2 1-255)
T6 sequence: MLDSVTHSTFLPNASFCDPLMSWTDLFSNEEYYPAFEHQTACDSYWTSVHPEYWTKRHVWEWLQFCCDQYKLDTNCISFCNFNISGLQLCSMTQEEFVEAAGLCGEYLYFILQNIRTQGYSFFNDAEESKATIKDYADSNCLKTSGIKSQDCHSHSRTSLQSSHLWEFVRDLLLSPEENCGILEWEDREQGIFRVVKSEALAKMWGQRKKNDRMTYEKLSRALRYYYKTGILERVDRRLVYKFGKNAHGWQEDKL
Summary of the method: as §1

ETV3 = molecular target: T7, ETV3 (Homo sapiens, UniProt P41162-2 1-143)
T7 sequence: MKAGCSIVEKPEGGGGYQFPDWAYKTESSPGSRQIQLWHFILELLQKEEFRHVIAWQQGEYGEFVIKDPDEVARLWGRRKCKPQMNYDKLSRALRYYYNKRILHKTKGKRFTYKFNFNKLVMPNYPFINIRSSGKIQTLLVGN
Summary of the method: as §1

ETV6 = ETV6 (Homo sapiens, UniProt P41212 1-452)
Sequence of ETV6 (P41212 whole entry): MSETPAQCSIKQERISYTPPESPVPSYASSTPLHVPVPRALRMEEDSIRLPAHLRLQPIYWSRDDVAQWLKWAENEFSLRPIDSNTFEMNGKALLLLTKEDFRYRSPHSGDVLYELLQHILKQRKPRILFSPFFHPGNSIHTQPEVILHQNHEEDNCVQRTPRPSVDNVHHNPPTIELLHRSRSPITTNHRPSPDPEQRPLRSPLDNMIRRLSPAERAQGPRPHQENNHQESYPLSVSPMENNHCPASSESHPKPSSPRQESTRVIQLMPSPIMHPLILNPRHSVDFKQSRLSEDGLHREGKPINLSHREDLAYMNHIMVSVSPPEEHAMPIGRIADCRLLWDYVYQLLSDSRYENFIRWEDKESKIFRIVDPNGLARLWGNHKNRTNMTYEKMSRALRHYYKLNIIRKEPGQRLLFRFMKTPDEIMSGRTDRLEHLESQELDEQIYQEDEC
Summary of the method: as §1

| Sequence | binding signal (ERF) | binding signal (ETV3L) | binding signal (ETS2) | binding signal (SPDEF) | binding signal (ETV7) | binding signal (ELF5) | binding signal (ETV3) | binding signal (ETV6) |
| --- | --- | --- | --- | --- | --- | --- | --- | --- |
| GCGCTT | 1.42 fold enrichment (6-mer frequency, TF over GST control) | 1.3 fold enrichment (6-mer frequency, TF over GST control) | 1.37 fold enrichment (6-mer frequency, TF over GST control) | 1.2 fold enrichment (6-mer frequency, TF over GST control) | 1.34 fold enrichment (6-mer frequency, TF over GST control) | 1.31 fold enrichment (6-mer frequency, TF over GST control) | 1.42 fold enrichment (6-mer frequency, TF over GST control) | 1.33 fold enrichment (6-mer frequency, TF over GST control) |
| TTTAAA | 1.31 fold enrichment (6-mer frequency, TF over GST control) | 1.35 fold enrichment (6-mer frequency, TF over GST control) | 1.26 fold enrichment (6-mer frequency, TF over GST control) | 1.16 fold enrichment (6-mer frequency, TF over GST control) | 1.36 fold enrichment (6-mer frequency, TF over GST control) | 1.19 fold enrichment (6-mer frequency, TF over GST control) | 1.22 fold enrichment (6-mer frequency, TF over GST control) | 1.27 fold enrichment (6-mer frequency, TF over GST control) |
| AAATAT | 1.25 fold enrichment (6-mer frequency, TF over GST control) | 1.32 fold enrichment (6-mer frequency, TF over GST control) | 1.37 fold enrichment (6-mer frequency, TF over GST control) | 1.35 fold enrichment (6-mer frequency, TF over GST control) | 1.4 fold enrichment (6-mer frequency, TF over GST control) | 1.41 fold enrichment (6-mer frequency, TF over GST control) | 1.29 fold enrichment (6-mer frequency, TF over GST control) | 1.43 fold enrichment (6-mer frequency, TF over GST control) |
| CCCGAC | 1.29 fold enrichment (6-mer frequency, TF over GST control) | 1.41 fold enrichment (6-mer frequency, TF over GST control) | 1.27 fold enrichment (6-mer frequency, TF over GST control) | 1.44 fold enrichment (6-mer frequency, TF over GST control) | 1.37 fold enrichment (6-mer frequency, TF over GST control) | 1.38 fold enrichment (6-mer frequency, TF over GST control) | 1.25 fold enrichment (6-mer frequency, TF over GST control) | 1.42 fold enrichment (6-mer frequency, TF over GST control) |
| GAACCT | 1.04 fold enrichment (6-mer frequency, TF over GST control) | 1.18 fold enrichment (6-mer frequency, TF over GST control) | 1.14 fold enrichment (6-mer frequency, TF over GST control) | 1.08 fold enrichment (6-mer frequency, TF over GST control) | 1.19 fold enrichment (6-mer frequency, TF over GST control) | 1.03 fold enrichment (6-mer frequency, TF over GST control) | 1.1 fold enrichment (6-mer frequency, TF over GST control) | 1.03 fold enrichment (6-mer frequency, TF over GST control) |
| CCCATT | 1.32 fold enrichment (6-mer frequency, TF over GST control) | 1.3 fold enrichment (6-mer frequency, TF over GST control) | 1.43 fold enrichment (6-mer frequency, TF over GST control) | 1.19 fold enrichment (6-mer frequency, TF over GST control) | 1.38 fold enrichment (6-mer frequency, TF over GST control) | 1.4 fold enrichment (6-mer frequency, TF over GST control) | 1.24 fold enrichment (6-mer frequency, TF over GST control) | 1.29 fold enrichment (6-mer frequency, TF over GST control) |
| ACATTT | 1.54 fold enrichment (6-mer frequency, TF over GST control) | 1.49 fold enrichment (6-mer frequency, TF over GST control) | 1.42 fold enrichment (6-mer frequency, TF over GST control) | 1.41 fold enrichment (6-mer frequency, TF over GST control) | 1.46 fold enrichment (6-mer frequency, TF over GST control) | 1.59 fold enrichment (6-mer frequency, TF over GST control) | 1.56 fold enrichment (6-mer frequency, TF over GST control) | 1.56 fold enrichment (6-mer frequency, TF over GST control) |
